In PubChem BioAssay (EPA / NIEHS):
Calls of active or inactive are those of the source. The calls were made as follows: active = hit-call score of the fitted dose curve at least 0.9, where 1 is the maximum; inactive = score below 0.9.

experiment: BSK_3C_TissueFactor: BioMAP Diversity Plus: 3C Assay for Tissue Factor Biomarker Activity (AID 2282997); details: BioMAP 3C HUVEC, tissue factor biomarker readout; actives raise or lower the signal
Description: BSK_3C is a cell-based, multiplexed-readout assay that uses umbilical vein endothelium, a human vascular primary cell, with measurements taken at 24 hours after chemical dosing in a 96-well plate.BSK_3C_TissueFactor is an assay component measured in the BSK_3C assay. It measures Tissue Factor antibody related to regulation of gene expression using ELISA technology.Data from the assay component BSK_3C_TissueFactor was analyzed into 1 assay endpoint. This assay endpoint, BSK_3C_TissueFactor, was analyzed with bidirectional fitting relative to DMSO as the negative control and baseline of activity. Using a type of binding reporter, gain or loss-of-signal activity can be used to understand changes in the signaling as they relate to the gene F3. Furthermore, this assay endpoint can be referred to as a primary readout, because this assay has produced multiple assay endpoints where this one serves a signaling function. To generalize the intended target to other relatable targets, this assay endpoint is annotated to the cytokine intended target family, where the subfamily is coagulation factor.
The levels of cell surface (or secreted, indicated by the prefix "s") biomarker endpoints were measured by ELISA. Overt cytotoxicity to cells in confluent adherent cultures (all systems other than the BT system) was assessed by measuring total protein levels using sulforhodamine B (SRB) staining in parallel cultures at the time of biomarker measurements, indicated as SRB endpoints. For proliferation assays for adherent cell types, individual cell types are cultured at sub-confluence and relative cell numbers quantified by SRB staining at time points optimized for each system (48 h: 3C and CASM3C systems; 72 h: BT and HDF3CGF systems; 96 h: SAg system). SRB was performed by staining cells with 0.1% SRB after fixation with 10% TCA and reading wells at 560 nm.Viability and proliferation of PBMC (T cells) was quantified by Alamar Blue reduction for the SAg and BT systems. For PBMC viability (referred to as PBMC Cytotoxicity within the assay endpoint names), cells were plated (75,000/well in a 96-well plate) and then chemical samples added for 1 h before addition of activators, SEB and TSST-1 (20 ng/mL final concentration each). Cells were incubated for 90 h. Then, Alamar Blue (20 uL/well) (Invitrogen, Cat DAL1100) was added for 6 h, and the plates were read with a fluorescence microplate reader at 546/580 nm (excitation/emission). For PBMC proliferation, cells were plated and activated as above but incubated for only 16 h prior to addition of Alamar Blue. Plates were read after 6 h.

SMILES | AC50 | outcome
CC(C)(C)c1cc(/C=C2\SC(N)=NC2=O)cc(C(C)(C)C)c1O | 14.8 µM (active) | 
CCCCCCCCCCCCO | 36.3 µM (active) | 
O=C1c2ccccc2C(=O)N1CCc1noc(-c2ccc(CN3CCCCCC3)s2)n1 |  | inactive
COc1cc(C(=O)NC2CCN(C)CC2)ccc1Nc1ncc2c(n1)N(C1CCCC1)CC(F)(F)C(=O)N2C | 5.9 µM (active) | 
CCCCCCCCOc1ccc(C(=O)c2ccccc2)c(O)c1 | 13.2 µM (active) | 
CCCCCCCCCCCO | 36.4 µM (active) | 
O=C=NCCCCCCN=C=O |  | inactive
c1ccc2ccccc2c1 |  | inactive
CCN(Cc1cccc(S(=O)(=O)O)c1)c1ccc(C(=C2C=CC(=[N+](CC)Cc3cccc(S(=O)(=O)O)c3)C=C2)c2ccccc2S(=O)(=O)[O-])cc1 |  | inactive
CN1C(=O)CC[C@H]1c1cccnc1 |  | inactive
O=CCCCC=O | 30.3 µM (active) | 
O=C(Nc1ccc(Cl)cc1)Nc1ccc(Cl)c(Cl)c1 |  | inactive
Cc1ncc(CO)c(CO)c1O |  | inactive
Cc1cccc2ccccc12 |  | inactive
O=c1c(-c2ccc(O)cc2)coc2cc(O)cc(O)c12 |  | inactive
O=C1O[C@H]([C@@H](O)CO)C(O)=C1O |  | inactive
O=c1ccc2ccccc2o1 |  | inactive
CC[C@@H]1C[C@H](N(Cc2cc(C(F)(F)F)cc(C(F)(F)F)c2)C(C)=O)c2cc(C(F)(F)F)ccc2N1C(=O)OC(C)C |  | inactive
O=C(O)Cn1c(=O)n(Cc2ccc(Br)cc2F)c(=O)c2ccc(Cl)cc21 |  | inactive
CCCCCc1ccc(N)cc1 |  | inactive

SMILES | AC50 | outcome
CCCCCCCCCCCC[N+](C)(C)C |  | inactive
C[C@]12CC[C@@H]3c4ccc(O)cc4CC[C@H]3[C@@H]1CC[C@H]2O | 18.1 µM (active) | 
CCCCCCCC[Si](OCC)(OCC)OCC |  | inactive
CC1=CC(=O)/C(=C(/C)O)C(=O)O1 |  | inactive
O=C(O)c1ccccc1C(=O)OCc1ccccc1 |  | inactive
Cc1oc2c(NC(=O)c3c(Cl)cccc3Cl)cccc2c1C(C)(C)O | 4.29 µM (active) | 
OC12N=C(c3ccccc3)SC1Cc1cc(Cl)ccc12 (stereo not given) | 5.1 µM (active) | 
CN1C(=O)N(c2ccccc2Br)Cc2cnc(Nc3ccc4c(c3)OCC(CO)O4)nc21 (stereo not given) | 9.9 µM (active) | 
CCCOC(=O)c1cc(O)c(O)c(O)c1 |  | inactive
Cc1cn([C@H]2C[C@H](N=[N+]=[N-])[C@@H](CO)O2)c(=O)[nH]c1=O |  | inactive
CC[C@H](NC(=O)c1cc(F)ccc1NS(=O)(=O)c1cccc2cccnc12)c1ccccc1 |  | inactive
Cc1ccc2oc(CN(Cc3ccccc3)C(=O)Nc3c(F)cc(F)cc3F)c(-c3ccc(Cl)cc3)c2c1 |  | inactive
CN(C[C@@H](CC[N+]12CCC(C3CCCCC3)(CC1)CC2)c1ccc(Cl)c(Cl)c1)C(=O)c1cc(C(F)(F)F)cc(C(F)(F)F)c1 | 23.5 µM (active) | 
O=C(OCCCCCCOC(=O)c1ccccc1)c1ccccc1 |  | inactive
Oc1ccc2ccccc2c1 |  | inactive
NCc1cccc(C2CCN(C(=O)c3ccc(C#Cc4ccccc4F)o3)CC2)c1 | 15.6 µM (active) | 
CC1(C)NC(=O)N(c2ccc([N+](=O)[O-])c(C(F)(F)F)c2)C1=O |  | inactive
CCCCCCCCN(C)CCCCCCCC |  | inactive
CC(C)(O)c1ccc(CNC(=O)c2cccnc2Oc2ccc3nonc3c2)cc1 |  | inactive
Cc1ccc(C(C)C)cc1 |  | inactive
